Usually AC50 stands for the midpoint of the concentration-response curve, whichever way the signal moves.

These results are taken from PubChem BioAssay (EPA / NIEHS).

Activity calls are given as the source filed them. The calls were made as follows: active = hit-call score of the fitted dose curve at least 0.9, where 1 is the maximum; inactive = score below 0.9.

A short description of experiment [1]: ATG_E_Box_CIS: Attagene CIS-FACTORIAL HepG2 Assay for human Enhancer Box (E-box) (AID 2282936). The note with it: HepG2 E-box cis-reporter transcription, actives raise or lower the signal. In outline:
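DMSO served as negative control and baseline for bidirectional fitting. Human hepatoma HepG2 cells, transiently transfected with cis-reporter constructs, were dosed 24 h; reporter mRNA read by RT-PCR and capillary electrophoresis.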

Experiment [2] in a line: ATG_M_61_CIS: Attagene CIS-FACTORIAL HepG2 Assay for M61 Transcription Factor (Internal Marker) (AID 2282937). The note with it: HepG2 Attagene CIS-FACTORIAL M61 internal marker reporter; actives raise or lower the signal. In outline:
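Readout is reporter mRNA by RT-PCR, fluorescent primer extension and capillary electrophoresis, with gain or loss fitted relative to DMSO. Transfected HepG2 cells carrying endogenous-TF-driven cis reporters were exposed to chemicals for 24 hours.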

Experiment [3] can be described thus: ATG_EGR_CIS: Attagene CIS-FACTORIAL HepG2 Assay for human Early Growth Response 1 (EGR1) (AID 2282938). The conditions noted are these: HepG2 Attagene CIS-FACTORIAL EGR reporter mRNA; actives raise or lower the signal. In outline:
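After 24 h compound exposure, RNA from reporter-transfected HepG2 cells was reverse-transcribed, PCR-amplified, fluorescently labelled and resolved by capillary electrophoresis. EGR1 reporter transcript changes, up or down, were fitted against DMSO, reflecting endogenous transcription-factor activity.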

Experiment [4] is described as follows: ATG_M_19_CIS: Attagene CIS-FACTORIAL HepG2 Assay for M19 Transcription Factor (Internal Marker) (AID 2282939). The conditions noted are these: HepG2 Attagene CIS-FACTORIAL M19 internal marker reporter; actives raise or lower the signal. In outline: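 In this multiplexed cell assay, transiently transfected HepG2 reporter units report endogenous transcription-factor activity; after 24 hours of treatment, labelled reporter cDNA fragments are quantified by capillary electrophoresis and fitted bidirectionally against DMSO.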

A short description of experiment [5]: ATG_ERE_CIS: Attagene CIS-FACTORIAL HepG2 Assay for Estrogen Response Element (ERE) (AID 2282940). The conditions noted are these: HepG2 ERE cis-reporter, Attagene RNA transcript; actives raise or lower the signal. The method, boiled down: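 Measuring endogenous transcription factor output, the assay doses transfected HepG2 cells for 24 hours and quantifies reporter transcripts by fluorescent RT-PCR and capillary electrophoresis, with DMSO as baseline.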

Experiment [6] is described as follows: ATG_Ets_CIS: Attagene CIS-FACTORIAL HepG2 Assay for human Erythroblast Transformation Specific (ETS) (AID 2282941). The conditions noted are these: HepG2 ETS cis-reporter transcription, actives raise or lower the signal. In outline: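 Human HepG2 hepatoma cells were transiently transfected with promoter-driven reporter constructs and treated for 24 hours. Reporter transcripts were quantified by RT-PCR with fluorescent primer extension; bidirectional curve fitting used DMSO as reference.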

Experiment [7] has as its target Hepatocyte nuclear factor 3-beta (Homo sapiens) (UniProt Q9Y261). As to the kind of experiment: ATG_FoxA2_CIS: Attagene CIS-FACTORIAL HepG2 Assay for human Forkhead box A2 (FOXA2) (AID 2282942). The note with it: HepG2 cis-reporter transcription factor activity, 24 h; actives raise or lower the signal. In outline:
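Endogenous transcription factor activity is captured via cis-element-driven reporter transcripts in transfected HepG2. Total RNA taken at 24 h post-dosing; labelled RT-PCR products resolved by capillary electrophoresis. Gain or loss fitted versus DMSO.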

A short description of experiment [8]: ATG_FoxO_CIS: Attagene CIS-FACTORIAL HepG2 Assay for human Forkhead box O (FoxO) (AID 2282943). The conditions noted are these: HepG2 Attagene cis-reporter, FoxO element, mRNA; actives raise or lower the signal. The method, boiled down: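 Human hepatoma HepG2 cells carry transiently introduced reporter transcription units controlled by cis promoter elements. Chemical treatment lasted 24 h, and mRNA signal was compared with DMSO.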

A short description of experiment [9]: ATG_GATA_CIS: Attagene CIS-FACTORIAL HepG2 Assay for human GATA Binding Protein (AID 2282944). The conditions noted are these: HepG2 GATA cis-element reporter, Attagene multiplex mRNA; actives raise or lower the signal. In outline:
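Measures endogenous transcription factor-driven reporter mRNA in HepG2 cells transiently carrying cis-regulated constructs. 24 h dosing; RNA via oligo(dT) reverse transcription, PCR, HpaI digestion, capillary electrophoresis; fitted relative to DMSO.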

A short description of experiment [10]: ATG_GLI_CIS: Attagene CIS-FACTORIAL HepG2 Assay for human Zinc Finger Protein GLI1 (AID 2282945). The conditions noted are these: HepG2, Attagene cis-factorial reporter mRNA, GLI element; actives raise or lower the signal. The method, boiled down: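 Bidirectional curve fits relative to DMSO, using reporter mRNA levels from RT-PCR plus capillary electrophoresis. Cells were HepG2 transiently carrying cis-regulated reporter constructs, harvested 24 h after dosing.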

Chain of Hepatocyte nuclear factor 3-beta (Homo sapiens) (Q9Y261 whole entry, looked up): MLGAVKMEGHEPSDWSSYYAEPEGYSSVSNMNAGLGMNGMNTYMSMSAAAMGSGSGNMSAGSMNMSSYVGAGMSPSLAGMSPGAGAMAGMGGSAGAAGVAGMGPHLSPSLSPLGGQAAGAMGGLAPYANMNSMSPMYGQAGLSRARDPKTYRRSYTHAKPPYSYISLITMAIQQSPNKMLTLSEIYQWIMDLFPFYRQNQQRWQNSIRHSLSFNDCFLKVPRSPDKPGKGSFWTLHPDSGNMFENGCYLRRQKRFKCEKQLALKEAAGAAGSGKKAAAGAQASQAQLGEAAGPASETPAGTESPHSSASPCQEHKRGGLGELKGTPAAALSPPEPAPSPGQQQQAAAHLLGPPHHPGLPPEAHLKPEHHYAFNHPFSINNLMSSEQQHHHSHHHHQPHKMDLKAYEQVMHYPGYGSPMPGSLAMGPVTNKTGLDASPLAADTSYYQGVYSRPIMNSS

Take `O=[N+]([O-])c1cccc(Cl)c1`: the result in experiment [1], in experiment [2], in experiment [3], in experiment [4], in experiment [5] and in experiment [6] was inactive. The compound was called inactive in experiment [7], in experiment [8], in experiment [9] and in [10].
As for `CCN(CCN)c1cccc(C)c1`, the result in [1], in [2], in [3], in [4], in experiment [5] and in experiment [6] was inactive. Moreover, the compound was classed as inactive in experiment [7], in experiment [9] and in experiment [10].
For `C1CCCCC1`, the outcome in experiment [1], in experiment [2], in experiment [3], in [4], in experiment [6] and in experiment [7] was inactive. Besides, the compound was classed as inactive in experiment [8] and in [9].
`CC(C)(CO)[C@@H](O)C(=O)NCCC(=O)O`: the result in experiment [1], in experiment [2], in experiment [3], in [4], in experiment [5] and in [6] was inactive. Further, the outcome in experiment [7], in [8], in experiment [9] and in experiment [10] was inactive.
Consider `NC1CCCCC1N` (configuration not stated), for which the result in [1], in experiment [2], in [3], in [4], in experiment [6] and in experiment [7] was inactive. In addition, the compound was called inactive in experiment [8] and in experiment [9].
`O=C(O)CCCCCCCCC(=O)O`: the outcome in experiment [1], in experiment [2], in [3], in experiment [4], in [6] and in experiment [7] was inactive. The compound was classed as inactive in [8] and in experiment [9].
Regarding `OC[C@H]1O[C@@H](Oc2ccc(O)cc2)[C@H](O)[C@@H](O)[C@@H]1O`, the outcome in [1], in experiment [2], in experiment [3], in experiment [4], in experiment [5] and in experiment [6] was inactive. Besides, the call in experiment [7], in experiment [8], in experiment [9] and in experiment [10] was inactive.
Turning to `COC(=O)C=C(C)CCC=C(C)C`, the result in [1], in [2], in experiment [3], in experiment [4], in [5] and in experiment [6] was inactive. In addition, the compound was classed as inactive in experiment [7], in [8], in [9] and in [10].
Consider `CC(C)NCC(O)COc1ccc(CC(N)=O)cc1` (configuration not stated), for which the result in experiment [1], in experiment [2], in experiment [3], in [4], in experiment [5] and in [6] was inactive. Also, the result in experiment [7], in [8], in experiment [9] and in [10] was inactive.
Take `C=C(CC(=O)O)C(=O)O`: the outcome in experiment [1], in [2], in experiment [3], in experiment [4], in [6] and in [7] was inactive. The outcome in experiment [8] and in experiment [9] was inactive.
In the case of `Nc1c(S(=O)(=O)O)cc(Br)c2c1C(=O)c1ccccc1C2=O`, the result in [1], in [2], in experiment [3], in [4], in [6] and in [7] was inactive. Also, the compound was classed as inactive in [8], in experiment [9] and in experiment [10]. Moreover, the AC50 in [5] is 31.9 µM (active).
Regarding `OCCCCC(O)CO` (configuration not stated), the result in experiment [1], in experiment [2], in [3], in experiment [4], in experiment [6] and in experiment [7] was inactive. Moreover, the call in [8] and in experiment [9] was inactive.
As for `CC=Cc1ccc(OCC)c(O)c1`, the result in [1], in experiment [2], in experiment [3], in experiment [4], in experiment [6] and in experiment [7] was inactive. In addition, the compound was called inactive in [8] and in experiment [9].
As to `CC(=O)CC(=O)Nc1ccc(C)cc1C`, the outcome in [1], in experiment [2], in experiment [3], in experiment [4], in experiment [6] and in [7] was inactive. In addition, the compound was called inactive in experiment [8], in experiment [9] and in [10].
Regarding `C=C(C)C(=O)OCCOC1CC2CC1C1C=CCC21` (configuration not stated), the result in experiment [1], in experiment [2], in experiment [3], in experiment [4], in experiment [6] and in experiment [7] was inactive. The result in [8], in experiment [9] and in experiment [10] was inactive.
In the case of `CC(C)OCCO`, the result in experiment [1], in [2], in [3], in experiment [4], in experiment [6] and in experiment [7] was inactive. In addition, the outcome in experiment [8] and in experiment [9] was inactive.
On to `CCCCCCCCCCCCN1CCCCCC1=O`, for which the AC50 in experiment [1] was 16.3 µM (active). Besides, the compound was called inactive in experiment [2], in [3], in experiment [4], in [6], in experiment [7] and in [8]. In experiment [9], the call was inactive.
Take `C=CC(C)C#N` (configuration not stated): the result in [1], in experiment [2], in experiment [3], in [4], in [6] and in experiment [7] was inactive. For the same compound, the call in [8], in experiment [9] and in experiment [10] was inactive.
With `COc1ccc(COC(C)=O)cc1`, the result in [1], in experiment [2], in [3], in experiment [4], in experiment [6] and in experiment [7] was inactive. The result in experiment [8], in experiment [9] and in experiment [10] was inactive.
With `CSCCC=O`, the result in [1], in experiment [2], in experiment [3], in experiment [4], in experiment [6] and in experiment [7] was inactive. Moreover, the call in [8], in experiment [9] and in [10] was inactive.
For the compound `CC(=O)NCCO`, the result in experiment [1], in experiment [2], in [3], in experiment [4], in experiment [6] and in experiment [7] was inactive. The call in experiment [8], in experiment [9] and in experiment [10] was inactive.
In the case of `Oc1c(Cl)cc(Cl)c(Cl)c1Cc1c(O)c(Cl)cc(Cl)c1Cl`, the outcome in experiment [1], in [2], in experiment [4], in [7], in experiment [8] and in experiment [9] was inactive. Moreover, in [10], the outcome was inactive. Besides, the results for the concentration at half-maximal activity (AC50) in experiment [3] and in experiment [6] were 11.1 µM (active) and 0.878 µM (active), respectively.
For `C[N+](C)(C)CCCCCC[N+](C)(C)C`, the result in experiment [1], in experiment [2], in [3], in experiment [4], in experiment [6] and in experiment [7] was inactive. Moreover, the compound was classed as inactive in experiment [8], in experiment [9] and in [10].
Take `CC(=O)c1c(C)c([N+](=O)[O-])c(C(C)(C)C)c([N+](=O)[O-])c1C`: the result in experiment [1], in experiment [2], in experiment [3], in experiment [4], in experiment [6] and in experiment [7] was inactive. Moreover, the outcome in experiment [8], in [9] and in experiment [10] was inactive.
As for `CC1(C)C(=O)N(Cl)C(=O)N1Br`, the outcome in experiment [1], in experiment [2], in experiment [3], in experiment [4], in [6] and in experiment [7] was inactive. Moreover, the outcome in experiment [8] and in experiment [9] was inactive.
For `CCCCN(CCCC)C(=O)N(CCCC)CCCC`, the result in [1], in [2], in experiment [3], in experiment [4], in experiment [6] and in experiment [7] was inactive. In addition, the outcome in experiment [8] and in experiment [9] was inactive. The AC50 in experiment [10] was 51.7 µM (active).
For `N#Cc1cscn1`, the result in [1], in experiment [2], in experiment [3], in experiment [4], in experiment [6] and in [7] was inactive. The call in experiment [8] and in experiment [9] was inactive.
On to `CC(C)=CCCC(C)CC(=O)O` (configuration not stated), for which the outcome in experiment [1], in [2], in experiment [3], in experiment [4], in experiment [6] and in [7] was inactive. Also, the compound was called inactive in experiment [8] and in experiment [9].
